p53null 32C tox = qHTS Screen for Compounds that Selectively Target Cancer Cells with p53 Mutations: Cytotoxicity of p53 Null Cells at the Permissive Temperature; H1299-neo p53 null cells, ATP luminescence, 24 h, 32C; Potency, µM (titrated, usually from 46.1 µM), for the others: top-dose activity change, negative = cytotoxicity, usual class: cytotoxic; 55,000 compounds, 0.62% hits;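 also: potency is read from the fitted curve at half-maximal effect; 0% = DMSO only and -100% = full killing by 100 µM tamoxifen; nearly all actives have a fitted effect of over 55% in size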
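H1299-neo (p53-null) cells, 600/well, were pre-incubated overnight at 37C, then exposed to compounds at up to 46 uM for 24 hr at 32C. Viability was measured as ATP content by luminescence, and AC50 values came from Hill fits.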
OvCa metastasis = Primary qHTS assay for Inhibitors of ovarian cancer metastasis using an organotypic tumor microenvironment (TME) model | SKOV3ip1-GFP adhesion/invasion on 3D omental model, fluorescence | Potency, µM (top dose mostly 45.8 µM), inactives show top-dose activity change, negative = inhibition, most hits filed as inhibitors | 46,000 compounds, 0.1% hits;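 also: potency is read from the fitted curve at half-maximal effect; plate controls were DMSO wells for no effect and tomatine positive control wells for full effect; nearly all actives have a fitted effect of over 65% in size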
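Adhesion/invasion was scored as fixed GFP-labeled SKOV3ip1 cell counts (488/509 nm), normalized to DMSO and tomatine controls. Cancer cells in serum-free medium, with four compound doses (0.36-46 umol/L), sat 2 hr at RT then 16 hr at 37 C on a 48 hr fibroblast/mesothelial/ECM culture.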
pS6 MEF inh = Acumen qHTS Assay for Inhibitors of the mTORC1 Signaling Pathway in MEF (Tsc2-/-, p53-/-) Cells: Sytravon; AID 493208, 2011; Potency, µM (series often up to 38.3 µM), inactives show at the top dose activity change, negative = inhibition, most hits filed as inhibitors; Tsc2-/- p53-/- MEF, phospho-rpS6 immunofluorescence/PI, 24 h; 44,000 compounds, 0.78% hits;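 also: potency is read from the fitted curve at half-maximal effect; plate controls were DMSO for no effect and rapamycin for full effect; nearly all actives have a fitted effect of over 50% in size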
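Immunofluorescence of rpS6 phosphorylation in Tsc2-/-, p53-/- MEFs after 24 h compound exposure, normalized to propidium iodide signal. Activity is expressed as % positive cells, thresholded with 7.5 nM rapamycin.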
S16 viability = Cell viability qHTS assay in S16 Pmp22-F2sN cells; S16 Pmp22-F2sN Schwann cells viability, CellTiter-Glo, 24 h; Potency, µM (doses to about 57.5 µM), for inactives: at the highest dose activity change, negative = cytotoxicity, actives largely listed as cytotoxic; 43,000 compounds, 0.48% hits; AID 1508642, 2021; also: potency is read from the fitted curve at half-maximal effect; % is scaled to controls: 0 for no effect and ±100 for the full control effect; nearly all actives have a fitted effect of over 65% in size
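Luminescence from CellTiter-Glo, read by CCD camera after a 15 min room-temperature incubation, served as the viability signal. Reporter Schwann cells (S16 Pmp22-F2sN) had been treated with pin-transferred compounds for 24 h at 37C.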
PMP22 txn = Cell-based coincidence reporter assay to measure PMP22 gene transcription in S16 Pmp22-F2sN cells - Primary screen | S16 Pmp22-F2sN Schwann cells (luciferase reporters placed in the Pmp22 gene), FLuc/NLuc coincidence luminescence, 24 h | AID 1508649, 2021 | 43,000 compounds, 2% hits | Potency, µM (highest dose often 57.5 µM), for the others: at the highest dose activity change, negative = inhibition, most hits filed as inhibitors; active = clear falling dose curves in both reporters; inconclusive = both reporters move, but less clearly or upward; inactive = either reporter flat; the % is the NLuc reporter signal; also: potency is read from the fitted curve at half-maximal effect; % is scaled to controls: 0 for no effect and ±100 for the full control effect
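Transcriptional readout in edited S16(c9) cells: two luciferases reported from the Pmp22 locus, measured in turn after 24 h compound incubation.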
p53null 39C kill = qHTS Screen for Compounds that Selectively Target Cancer Cells with p53 Mutations: Cytotoxicity of p53 Null Cells at the Nonpermissive Temperature; H1299 p53-null (neo) cells, 39C, ATPlite viability, 24 h; 55,000 compounds, 0.97% hits; Potency, µM (doses to about 46.1 µM), for inactives: at the top dose activity, negative = cell killing, hits mostly cytotoxic;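 also: potency is read from the fitted curve at half-maximal effect; 0% = DMSO only and -100% = full killing by 100 µM tamoxifen; nearly all actives have a fitted effect of over 50% in size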
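Temperature-shift cytotoxicity format: compound titrations on p53-null or A138V-expressing H1299 cells held 24 hr at 39C, cell ATP then measured, AC50 from Hill model.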
NLuc sat counter = Biochemical NLuc saturation counterscreen for small molecule modulators of PMP22 gene expression - Nano-Glo assay | shares compounds with PMP22 txn | Secreted NLuc enzyme (filtered S16 cell medium), Nano-Glo luminescence | Potency, µM (top dose mostly 57.5 µM), without a hit: at the top dose activity change, negative = inhibition, usual class: inhibitors | 690 compounds, 4% hits | AID 1508638, 2021; also: potency is read from the fitted curve at half-maximal effect; % is scaled to controls: 0 for no effect and ±100 for the full control effect
NLuc Km counter = Biochemical coelenterazine-based NLuc counterscreen for small molecule modulators of PMP22 gene expression - Km assay; 690 compounds, 5% hits; shares compounds with PMP22 txn; secreted NLuc enzyme, coelenterazine luminescence, Km conditions; Potency, µM (highest dose often 57.5 µM), for the others: top-dose activity change, negative = inhibition, most hits filed as inhibitors; also: potency is read from the fitted curve at half-maximal effect; % is scaled to controls: 0 for no effect and ±100 for the full control effect
FLuc ctr PMP22 = Biochemical FLuc counterscreen for small molecule modulators of PMP22 gene expression | 690 tested, under 10 active | Potency, µM (doses to about 57.5 µM), inactives show top-dose activity, negative = inhibition, usual class: inhibitors | shares compounds with PMP22 txn | purified P. pyralis FLuc, luminescence, 10 min; also: % of control where 0% means no effect
Target sequence (P08659 whole entry, looked up): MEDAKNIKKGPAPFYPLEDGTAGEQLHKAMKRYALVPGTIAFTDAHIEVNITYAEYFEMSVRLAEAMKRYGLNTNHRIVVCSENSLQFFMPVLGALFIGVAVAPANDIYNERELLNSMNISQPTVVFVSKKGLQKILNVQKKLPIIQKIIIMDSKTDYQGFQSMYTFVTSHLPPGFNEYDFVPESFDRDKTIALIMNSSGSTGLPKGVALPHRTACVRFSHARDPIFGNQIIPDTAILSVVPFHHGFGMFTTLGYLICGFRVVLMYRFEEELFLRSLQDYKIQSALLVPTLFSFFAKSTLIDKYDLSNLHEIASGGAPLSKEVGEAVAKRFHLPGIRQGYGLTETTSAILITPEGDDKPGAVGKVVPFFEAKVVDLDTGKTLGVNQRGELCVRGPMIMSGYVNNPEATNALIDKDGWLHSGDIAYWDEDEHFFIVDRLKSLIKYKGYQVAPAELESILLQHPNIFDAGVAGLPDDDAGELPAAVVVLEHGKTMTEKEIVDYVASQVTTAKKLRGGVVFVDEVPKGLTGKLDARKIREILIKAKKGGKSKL
S16 F2sN tox cnf = Cell viability qHTS assay in S16 Pmp22-F2sN cells - Confirmatory screen. shares compounds with PMP22 txn. S16 Schwann cells viability, CellTiter-Glo ATP luminescence, 24 h. Potency, µM (highest dose often 57.5 µM), inactives show at the top dose activity change, negative = viability loss, actives largely listed as cytotoxic. 690 compounds, 7% hits; also: potency is read from the fitted curve at half-maximal effect; % is scaled to controls: 0 for no effect and ±100 for the full control effect
PMP22 txn cnf = Cell-based coincidence reporter assay to measure PMP22 gene transcription in S16 Pmp22-F2sN cells - Confirmatory screen; 690 compounds, 22% hits; S16 Schwann cells Pmp22-F2sN, dual luciferase, 24 h; Potency, µM (titrated, usually from 57.5 µM), inactives show at the top dose activity change, negative = inhibition, actives largely listed as inhibitors; AID 1508646, 2021; shares compounds with PMP22 txn; active = clear falling dose curves in both reporters; inconclusive = both reporters move, but less clearly or upward; inactive = either reporter flat; the % is the FLuc reporter signal; also: potency is read from the fitted curve at half-maximal effect
PMP22 prot conf = Cell-based HiBiT reporter assay to measure PMP22 protein expression in S16 Pmp22-HiBiT cells - Confirmatory screen; Potency, µM (doses to about 27.9 µM), for the others: at the highest dose activity change, negative = inhibition, actives largely listed as inhibitors; shares compounds with PMP22 txn; S16 Schwann cells Pmp22-HiBiT, luminescence, 48 h; 95 tested, under 10 active
Active calls of the source: *; i = inactive; ? = inconclusive; · = not tested or not shown. The list is not random: actives were taken first. Their share in the collection is about 3.1%. Unless noted, calls follow the shape of the dose curve; as a rule, active = well fitted curve in the direction sought with a large enough effect; inconclusive = small, poorly fitted or top-dose-only effect, or another doubt; inactive = no such curve, though single readings can be large; an effect the other way counts as inactive or inconclusive.

SMILES	p53null 32C tox	OvCa metastasis	pS6 MEF inh	S16 viability	PMP22 txn	p53null 39C kill	NLuc sat counter	NLuc Km counter	FLuc ctr PMP22	S16 F2sN tox cnf	PMP22 txn cnf	others
O=C(CSc1c2c(nc3ccc(Cl)cc13)CCCC2)N1CCN(c2cccc(Cl)c2)CC1	28%	-9%	-19%	-12%	20µM*	22%	-8%	-1%	0%	17%	?
COc1ccc(NC(=O)c2ccc3c(=O)n4nc(Nc5ccccc5C)sc4nc3c2)cc1Cl	-12%	-7%	1%	-5%	11µM*	?	-10%	?	-2%	24µM*	15µM*
CCOC(=O)c1ccc(N2C(=O)c3n[nH]c(-c4ccco4)c3C2c2ccc(O)c(OCC)c2)cc1 (centres undefined)	8%	-2%	?	?	?	27%	·	·	·	·	·
CC1(C)C(=O)N(CC(=O)Nc2ccc(Br)cc2F)c2ccccc21	-1%	4%	-2%	-1%	-2%	16%	·	·	·	·	·
Cc1cccc(N2CCN(C(=O)C3CCCN(S(=O)(=O)c4ccc5c(c4)oc(=O)n5C)C3)CC2)c1C (centres undefined)	8%	28%	-5%	-20%	11µM*	4%	-13%	-2%	-6%	-24%	?	PMP22 prot conf=?
CCOc1cc(CNc2ccc(O)cc2)cc(Br)c1OCc1ccccc1	12%	0%	-8%	?	8.5µM*	?	?	?	-11%	11%	15µM*	PMP22 prot conf=-11%
